Source: PubChem BioAssay AID602396 (The Scripps Research Institute Molecular Screening Center, 2012)
In all, about 360,000 compounds went through this assay and about 460 (0.13%) were called active. What follows is part of a selection rich in actives, with near analogues and random picks from the rest. A number with no mark means an inactive call.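 How the source made its calls: active means inhibition above the mean inhibition of all tested compounds plus 3 SD (cut at about 73% in these data); inactive means the rest.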

Molecular target: Nuclear receptor subfamily 5 group A member 2 (Homo sapiens) (UniProt O00482)
Assay: reduction of NR5A2-driven StAR reporter activity – cell-based, luminescence, HEK293T, StAR-luciferase reporter, primary screen (AID 602396);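 further: 0% = DMSO wells and 100% = reporter-only cells lacking LRH-1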
Conditions: LRH-1 transfected, 24 h, at 3.6 µM, hits give high values

Nuclear receptor subfamily 5 group A member 2 (Homo sapiens), sequence (O00482 whole entry, looked up): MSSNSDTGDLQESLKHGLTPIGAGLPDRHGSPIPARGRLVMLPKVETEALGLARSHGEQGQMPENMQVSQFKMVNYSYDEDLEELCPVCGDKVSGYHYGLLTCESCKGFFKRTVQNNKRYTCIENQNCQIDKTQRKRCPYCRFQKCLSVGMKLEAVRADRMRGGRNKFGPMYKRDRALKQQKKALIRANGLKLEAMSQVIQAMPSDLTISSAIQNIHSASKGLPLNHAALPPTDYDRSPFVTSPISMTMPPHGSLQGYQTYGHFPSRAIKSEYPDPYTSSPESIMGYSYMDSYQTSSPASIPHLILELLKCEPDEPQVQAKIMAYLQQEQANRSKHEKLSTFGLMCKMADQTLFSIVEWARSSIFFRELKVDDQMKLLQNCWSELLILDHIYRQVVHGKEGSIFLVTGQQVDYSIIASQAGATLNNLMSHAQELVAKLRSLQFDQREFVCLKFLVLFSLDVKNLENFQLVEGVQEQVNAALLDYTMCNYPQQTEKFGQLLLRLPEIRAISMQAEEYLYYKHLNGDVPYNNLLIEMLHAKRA

Row | Structure (SMILES) | inhibition
1 | CC(Nc1nc(C(F)(F)F)nc2ccccc12)c1cccs1 (configuration not stated) | 14.1%
2 | C/C=C/C(=O)Nc1ccc(N2CCN(c3ccc(C(F)(F)F)cn3)CC2)nc1 | -9.09%
3 | COc1ccc(C2(C)ON(c3ccccc3C(F)(F)F)C2=O)cc1 (configuration not stated) | -1.81%
4 | COc1ccc2c(c1)c(=Cc1ccc(N(C)C)cc1)c1cc(-c3ccccc3)[n+](C)n12 | 91.5% (active)
5 | O=C(CN(Cc1ccccc1)C(=O)c1ccc2c(c1)OCCO2)NCc1ccc2c(c1)OCO2 | 4.07%
6 | C=CCSC(CC)(CC)C(N)=O | 16.1%
7 | COc1ccc(Cn2c(-c3ccc(Cl)cc3)c[n+]3ccccc23)cc1 | -37.2%
8 | O=C(Nc1ccc([N+](=O)[O-])cc1)C1(c2ccccc2)CCOCC1 | -9.79%
9 | O=C(O)CCC(=O)N(Cc1ccco1)c1nc(-c2ccccc2)cs1 | -15.1%
10 | O=C(O)C(NS(=O)(=O)c1cccc2nsnc12)c1ccccc1 (configuration not stated) | -4.31%
11 | O=C(Nc1nnc(CCN2CCCCC2)s1)c1cccc(Cl)c1 | 0.75%
12 | CC(=O)Nc1sc2c(c1C(c1cccc(F)c1)N1CCN(CCO)CC1)CCCC2 (configuration not stated) | 5.02%
13 | COC(=O)[C@]1(C)N[C@H](CN(C)C(=O)c2ccc(C(C)(C)C)cc2)[C@@H]2C(=O)N(C)C(=O)[C@@H]21 | -20.1%
14 | NC(=NC(=O)c1ccccc1)C1=C(O)CCC1=O | -13.8%
15 | COc1ccc(OC)c(CCNC(=O)c2nn(C)c3c2CS(=O)(=O)c2ccccc2-3)c1 | 7.08%
16 | CCc1nc2c(OCc3ccc(F)c(F)c3)cccn2c1N(C)C(=O)c1ccco1 | -12.9%
17 | O=C(Nc1cc(-c2ccccc2)nn1-c1ccccc1F)c1ccc([N+](=O)[O-])cc1 | -5.47%
18 | COc1ccc(N(C(=O)c2ccc(C)cc2)S(=O)(=O)c2cccs2)cc1 | 2.34%
19 | O=C(CC(O)(C(F)(F)F)C(F)(F)F)Nc1ccc(Cl)c(Cl)c1 | 100% (active)

Row | Structure (SMILES) | inhibition
20 | O=C(CSc1ccccn1)Nc1nc2c(ccc3ccccc32)s1 | -23.7%
21 | CC(=O)Nc1ccc(SC[C@H](Cc2ccccc2)N2CC[C@@H](C)CCC2=O)cc1 | -2.81%
22 | Cc1cccc2cc(CN(C(=O)c3cccs3)c3ccccc3)c(=O)[nH]c12 | -23.1%
23 | O=C(Nc1ccccc1N1CCOCC1)c1ccc(OCc2cscn2)cc1 | 3.78%
24 | CCN(CC)CCCNC(=O)c1c(O)c2cc(F)cc3c2n(c1=O)C(C)CC3 (configuration not stated) | -10.8%
25 | O=C(NCc1ccncc1)C1CCCN(S(=O)(=O)c2ccc(Br)cc2)C1 (configuration not stated) | 2.98%
26 | COc1ccccc1N1CCN(CC(=O)NCCc2ccc(S(N)(=O)=O)cc2)CC1 | 16.7%
27 | CCS(=O)(=O)Nc1cc(C(=O)OC)ccc1C(=O)OC | 7.66%
28 | CCN1/C(=C\c2ccc3ccccc3[n+]2CC)Sc2cc(C)ccc21 | 93.7% (active)
29 | CCOC1CCCCC1NS(=O)(=O)c1ccc(Cl)cc1 (configuration not stated) | 5.98%
30 | CC[C@H]1CN2CCc3cc(OC)c(OC)cc3[C@@H]2C[C@@H]1C[C@H]1NCCc2cc(OC)c(OC)cc21 | 103% (active)
31 | CC1CC(C)(C)CC2(C1)NC(=O)N(CC(=O)Nc1nccs1)C2=O (configuration not stated) | -13.1%
32 | CCN(CC)S(=O)(=O)c1cccc(C(=O)NCC(=O)OCC(=O)NCc2ccccc2)c1 | 1.85%
33 | O=S(=O)(c1ccc(F)cc1)N1CCN(Cc2ccccc2C(F)(F)F)CC1 | 10.2%
34 | O=[N+]([O-])c1ccc2c(c1)C(O)n1nc(-c3ccccc3)nc1S2 (configuration not stated) | -9.43%
35 | CCOC(=O)C(C)Oc1cccc2c(=O)n(CC(=O)NCCc3ccc(OC)c(OC)c3)ccc12 (configuration not stated) | 3.91%
36 | O=C(NCCOc1cccnc1)c1ccc(OC2CCN(Cc3ccccn3)CC2)cc1 | 90.4% (active)
37 | OCC(O)CN(c1ccccc1)c1ccccc1 (configuration not stated) | 9.64%
38 | O=C(NNC(=O)c1cnccc1C(F)(F)F)c1ccc(Cl)cc1 | -7.32%

Row | Structure (SMILES) | inhibition
39 | CC(Sc1nnc(-c2cccs2)n1C1CC1)C(=O)NCC1CCCO1 (configuration not stated) | -12.2%
40 | CC[C@H](C)[C@@H](C(=O)N1CCNCC1)n1cc([C@@H](N)Cc2ccc(O)cc2)nn1 | 5.8%
41 | CCc1ccccc1N1CN(Cc2ccco2)CNC1=S | -20.8%
42 | Cc1ccc(NC(=O)CSc2sc3c(O)cc(=O)[nH]c3c2C#N)cc1C | 6.61%
43 | O=C(NC(Nc1nc2ccc([N+](=O)[O-])cc2s1)(C(F)(F)F)C(F)(F)F)c1ccccc1 | 97.9% (active)
44 | COCCNC(=O)C1CCN(S(=O)(=O)c2ccc3c(c2)OCCO3)CC1 | 8.61%
45 | Nc1nc(SCC(=O)NNc2c(Cl)cc(Cl)cc2Cl)n[nH]1 | 14.2%
46 | O=C(Nc1c2c(nn1-c1cccc(Cl)c1)CS(=O)(=O)C2)c1cccs1 | 17.8%
47 | CC(C)Nc1nc(NCCOc2ccccc2Cl)c2sccc2n1 | 18.8%
48 | C=CCn1c(C)cc(C2=NNC(=NCC)SC2)c1C | 84.2% (active)
49 | CCCCN(C=O)c1c(CC)nc2c(OCCC3CCCCC3)cccn12 | -7.2%
50 | COCCN(C(=O)C(C)N1C(=O)c2ccccc2C1=O)c1c(N)n(CC(C)C)c(=O)[nH]c1=O (configuration not stated) | -4.66%
51 | CCOc1ccc(NS(=O)(=O)c2cc(C)c(C)cc2C)cc1 | 0.32%
52 | O=C(Nc1ccc(Cl)c(Cl)c1)N1CC=C(c2ccccc2)CC1 | -22.6%
53 | COc1cc(S(=O)(=O)N2CCN(C(=O)C3CC3)CC2)ccc1NC(C)=O | 9.23%
54 | Cc1ccc(S(=O)(=O)N2CC[C@H]3[C@@H](C2)C(=O)C[C@@H](c2ccccc2)N3S(=O)(=O)c2ccc(C)cc2)cc1 | -11.8%
55 | Nc1ccc(OCC(O)C[n+]2ccc(CCS(=O)(=O)[O-])cc2)cc1 (configuration not stated) | -10.5%
56 | CCCCCCCCn1c2c(c(=N)c3c1CCC3)CCCC2 | 89.8% (active)
57 | CCn1nc(C)cc1C(=O)N1CCCC(C(=O)c2cccc(OC)c2)C1 (configuration not stated) | 6.22%
